In the supplement of paper PMC8728848:
This is one part of a sample in which the strongest signals are shown more often than they occur.

Legend:
Assay in all cases: glycan array binding signal (z-score within array); higher = stronger binding
Conditions in all cases: glycan notation: IUPAC condensed, linker removed
[1] = biological target: Fuc(a1-2)Gal(b1-3)GalNAc(b1-3)Gal
Method in brief: (§1)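 Arrays were curated from the Consortium for Functional Glycomics database, 3228 in total, and kept only where the protein sequence was available. Binding is expressed as a within-array Z-score. This score was averaged across arrays of the same protein sequence at different concentrations or buffers and across linkers, and negative values can be read as non-binding.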

[2] = biological target: Fuc(a1-2)Gal(b1-4)GlcNAc(b1-3)Gal(b1-4)GlcNAc(b1-3)Gal(b1-4)GlcNAc
Method in brief: as §1

[3] = biological target: Fuc(a1-2)Gal(b1-4)[Fuc(a1-3)]GlcNAc
Method in brief: as §1

[4] = biological target: Fuc(a1-2)Gal(b1-4)[Fuc(a1-3)]GlcNAc(b1-3)Gal(b1-4)[Fuc(a1-3)]GlcNAc
Method in brief: as §1

[5] = biological target: Fuc(a1-2)[Gal(a1-3)]Gal(b1-3)GlcNAc
Method in brief: as §1

[6] = biological target: Fuc(a1-3)[Gal(b1-4)]GlcNAc(b1-2)Man(a1-3)[Fuc(a1-3)[Gal(b1-4)]GlcNAc(b1-2)Man(a1-6)]Man(b1-4)GlcNAc(b1-4)GlcNAc
Method in brief: as §1

[7] = biological target: Fuc(a1-3)[Neu5Ac(a2-3)]Gal(b1-4)GlcNAc(b1-3)GalNAc
Method in brief: as §1

[8] = biological target: Gal(b1-3)GalNAc(a1-3)[Fuc(a1-2)]Gal(b1-4)GlcNAc
Method in brief: as §1

[9] = biological target: Gal(b1-3)[Fuc(a1-4)]GlcNAc(b1-2)Man(a1-3)[Gal(b1-3)[Fuc(a1-4)]GlcNAc(b1-2)Man(a1-6)]Man(b1-4)GlcNAc(b1-4)[Fuc(a1-6)]GlcNAc
Method in brief: as §1

[10] = biological target: Gal(b1-4)GlcNAc(b1-3)GalNAc
Method in brief: as §1

[11] = biological target: Gal(b1-4)GlcNAc(b1-6)GalNAc
Method in brief: as §1

[12] = biological target: Gal3S(b1-3)[Fuc(a1-4)]GlcNAc
Method in brief: as §1

[13] = biological target: Gal3S(b1-4)GlcNAc
Method in brief: as §1

[14] = biological target: GlcNAc(a1-4)Gal(b1-4)GlcNAc(b1-3)Gal(b1-4)[Fuc(a1-3)]GlcNAc(b1-3)Gal(b1-4)[Fuc(a1-3)]GlcNAc
Method in brief: as §1

[15] = biological target: GlcNAc(b1-2)Man(a1-3)[GlcNAc(b1-2)Man(a1-6)]Man(b1-4)GlcNAc(b1-4)[Fuc(a1-6)]GlcNAc
Method in brief: as §1

[16] = biological target: GlcNAc(b1-3)Gal(b1-3)GalNAc
Method in brief: as §1

[17] = biological target: Man(a1-2)Man(a1-2)Man(a1-3)Man
Method in brief: as §1

[18] = biological target: Man(a1-3)[Man(a1-6)]Man
Method in brief: as §1

[19] = biological target: Man(a1-3)[Man(a1-6)]Man(a1-6)[Man(a1-2)Man(a1-3)]Man(b1-4)GlcNAc(b1-4)GlcNAc
Method in brief: as §1

[20] = biological target: Neu5Ac(a2-3)Gal(b1-3)GalNAc(b1-4)[Neu5Ac(a2-3)]Gal(b1-4)Glc
Method in brief: as §1

[21] = biological target: Neu5Ac(a2-3)Gal(b1-4)GlcNAc(b1-3)GalNAc
Method in brief: as §1

[22] = biological target: Neu5Ac(a2-3)Gal(b1-4)[Fuc(a1-3)]GlcNAc(b1-3)Gal(b1-4)GlcNAc
Method in brief: as §1

[23] = biological target: Neu5Ac(a2-3)Gal(b1-4)[Fuc(a1-3)]GlcNAc6S
Method in brief: as §1

[24] = biological target: Neu5Ac(a2-6)Gal(b1-4)GlcNAc(b1-2)Man(a1-3)[Neu5Ac(a2-6)Gal(b1-4)GlcNAc(b1-2)Man(a1-6)]Man(b1-4)GlcNAc(b1-4)GlcNAc
Method in brief: as §1

[25] = biological target: Neu5Ac(a2-6)Gal(b1-4)GlcNAc(b1-2)Man(a1-6)[Gal(b1-4)GlcNAc(b1-2)Man(a1-3)]Man(b1-4)GlcNAc(b1-4)GlcNAc
Method in brief: as §1

[26] = biological target: Neu5Ac(a2-6)Gal(b1-4)GlcNAc(b1-2)Man(a1-6)[Man(a1-3)]Man(b1-4)GlcNAc(b1-4)GlcNAc
Method in brief: as §1

[27] = biological target: Neu5Ac(a2-6)Gal(b1-4)GlcNAc6S
Method in brief: as §1

[28] = biological target: Neu5Ac(a2-8)Neu5Ac
Method in brief: as §1

[29] = biological target: Neu5Ac(a2-8)Neu5Ac(a2-3)[GalNAc(b1-4)]Gal(b1-4)Glc
Method in brief: as §1

[30] = biological target: Neu5Gc(b2-6)Gal(b1-4)GlcNAc
Method in brief: as §1

B1: GALT1 115 D492A (Arabidopsis thaliana), Q8L7F9 (protein)
chain: DPMRGSHHHHHHGMASMTGGQQMGRDLYDDDDKSRLQKPYITAAASVVVTPNTTLPMEWLRITLPDFMKEARNTQEAISGDDIAVVSGLFVEQNVSKEEREPLLTWNRLESLVDNAQSLVNGVDAIKEAGIVWESLVSAVEAKKLVDVNENQTRKGKEELCPQFLSKMNATEADGSSLKLQIPCGLTQGSSITVIGIPDGLVGSFRIDLTGQPLPGEPDPPIIVHYNVRLLGDKSTEDPVIVQNSWTASQDWGAEERCPKFDPDMNKKVDDLDECNKMVGGEINRTSSTSLQSNTSRGVPVAREASKHEKYFPFKQGFLSVATLRVGTEGMQMTVDGKHITSFAFRDTLEPWLVSEIRITGDFRLISILASGLPTSEESEHVVDLEALKSPTLSPLRPLDLVIGVFSTANNFKRRMAVRRTWMQYDDVRSGRVAVRFFVGLHKSPLVNLELWNEARTYGDVQLMPFVDYYSLISWKTLAICIFGTEVDSAKFIMKTDDAAFVRVDEVLLSLSMTNNTRGLIYGLINSDSQPIRNPDSKWYISYEEWPEEKYPPWAHGPGYIVSRDIAESVGKLFKEGNLKMFKLEDVAMGIWIAELTKHGLEPHYENDGRIISDGCKDGYVVAHYQSPAEMTCLWRKYQETKRSLCCREW
[1]
  glycan array binding signal (z-score): 1.79
[2]
  glycan array binding signal (z-score): 6.73
[3]
  glycan array binding signal (z-score): 8.05
[4]
  glycan array binding signal (z-score): -0.068
[5]
  glycan array binding signal (z-score): -0.352
[6]
  glycan array binding signal (z-score): -0.034
[7]
  glycan array binding signal (z-score): -0.012
[8]
  glycan array binding signal (z-score): 0.06
[9]
  glycan array binding signal (z-score): -0.152
[10]
  glycan array binding signal (z-score): -0.374
[11]
  glycan array binding signal (z-score): -0.406
[12]
  glycan array binding signal (z-score): -0.223
[13]
  glycan array binding signal (z-score): -0.298
[14]
  glycan array binding signal (z-score): 2.05
[15]
  glycan array binding signal (z-score): 2.9
[16]
  glycan array binding signal (z-score): 1.5
[17]
  glycan array binding signal (z-score): 0.15
[18]
  glycan array binding signal (z-score): -0.244
[19]
  glycan array binding signal (z-score): 0.404
[20]
  glycan array binding signal (z-score): -0.335
[21]
  glycan array binding signal (z-score): -0.152
[22]
  glycan array binding signal (z-score): 0.671
[23]
  glycan array binding signal (z-score): -0.172
[24]
  glycan array binding signal (z-score): 0.357
[25]
  glycan array binding signal (z-score): -0.362
[26]
  glycan array binding signal (z-score): -0.139
[27]
  glycan array binding signal (z-score): 0.087
[28]
  glycan array binding signal (z-score): -0.221
[29]
  glycan array binding signal (z-score): -0.078
[30]
  glycan array binding signal (z-score): 0.041
